# Bioassay records as filed in PubChem BioAssay.
# The list is not random: actives were taken first. Their share in the collection is about 3.3%.
# TbPYK inhibitor: qHTS of Trypanosoma Brucei Inhibitors; TbPYK enzyme, Kinase-Glo Plus ATP luminescence, 45 min; Potency, µM (titrated, usually from 76.8 µM), inactives show at the highest dose activity, negative = inhibition, hits mostly inhibitors; hit rate 0.12% among 410,000; AID 624173, 2012; further: on the % scale 0 is the no-effect control and ±100 the full control effect; nearly all actives have a fitted effect of over 50% in size
#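 ADP (130 uM final) triggers the TbPYK reaction after compound addition; incubation is 45 min at room temperature. Kinase-Glo Plus is then added and luminescence imaged. Normalized data are fitted to concentration-effect curves.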
# AmpC detergent: qHTS Inhibitors of AmpC Beta-Lactamase (assay with detergent); AmpC hydrolysis of nitrocefin, absorbance 480 nm, 0.01% Triton; Potency, µM (doses to about 114 µM), for inactives: at the highest dose activity change, negative = inhibition, hits mostly inhibitors; hit rate 0.041% among 370,000;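 further: 0% = no-compound wells and -100% = no-enzyme wells; nearly all actives have a fitted effect of over 25% in size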
# Target sequence (P00811 whole entry, looked up): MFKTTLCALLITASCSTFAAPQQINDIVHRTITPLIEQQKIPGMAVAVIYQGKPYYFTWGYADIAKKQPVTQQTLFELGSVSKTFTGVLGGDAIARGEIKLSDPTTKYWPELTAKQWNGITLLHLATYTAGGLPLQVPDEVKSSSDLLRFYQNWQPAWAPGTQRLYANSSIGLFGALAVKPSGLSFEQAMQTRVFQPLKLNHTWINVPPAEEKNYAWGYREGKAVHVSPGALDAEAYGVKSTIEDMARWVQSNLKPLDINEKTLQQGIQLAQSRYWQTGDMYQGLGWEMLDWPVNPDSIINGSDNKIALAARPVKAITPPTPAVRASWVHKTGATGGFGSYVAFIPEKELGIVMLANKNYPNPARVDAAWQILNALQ
#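 20 mM phosphate pH 7.0 + 0.01% (detergent screen) or 0.0001% Triton X-100; 5.3 nM AmpC reagent; cpd preinc 15 min RT; nitrocefin (800 uM stock) to start; A480 q20 s × 4 min; Activity was normalised to no-enzyme and no-compound control wells.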
# RE007 growth inh: qHTS Assay for Inhibitors of the HIV-1 protein Vpr | hit rate 0.21% among 360,000 | S. pombe RE007 Vpr strain, BacTiter-Glo ATP luminescence, 24 h | AID 651644, 2012 | Potency, µM (top dose mostly 92.2 µM), without a hit: top-dose activity change, negative = less growth, most hits filed as inhibitors; active means well fitted falling curve with a large enough effect; inconclusive means small, poorly fitted or top-dose-only effect; inactive means no such curve, though single readings can be large or run the other way; further: on the % scale 0 is the no-effect control and ±100 the full control effect; nearly all actives have a fitted effect of over 50% in size
#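 Fission yeast RE007 carrying one integrated HIV-1 vpr copy, seeded at OD 0.01 in PMG+AL medium with 23 nL pinned compound. Grown 24 h at 30 degrees; viability read by BacTiter-Glo luminescence after 5 min.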
# SARS PLpro yeast: qHTS of Yeast-based Assay for SARS-CoV PLP; hit rate 0.19% among 330,000; S. cerevisiae expressing SARS-CoV PLpro, growth rescue; AID 485353, 2010; Potency, µM (titrated, usually from 32.9 µM), for the others: at the highest dose activity, positive = growth rescue, hits mostly activators; calls by dose curve; further: 0% is about no effect; nearly all actives have a fitted effect of over 55% in size
# AmpC inh no detg: qHTS Inhibitors of AmpC Beta-Lactamase (assay without detergent). AmpC nitrocefin hydrolysis, absorbance 480 nm, 0.0001% Triton. Potency, µM (titrated, usually from 57.1 µM), without a hit: top-dose activity change, negative = inhibition, usual class: inhibitors. P00811. hit rate 0.52% among 330,000;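 further: plate controls were no compound for no effect and no enzyme for full effect; nearly all actives have a fitted effect of over 20% in size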
#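 AmpC (5.3 nM in the dispensed reagent) in 20 mM phosphate pH 7.0 with 0.01% (detergent screen) or 0.0001% Triton X-100 was preincubated with compounds for 15 min at room temperature. Nitrocefin was then added from an 800 uM solution, and hydrolysis was followed at 480 nm.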
# Sm TGR inh: qHTS Assay for the Inhibitors of Schistosoma Mansoni Peroxiredoxins | Schistosoma mansoni thioredoxin glutathione reductase (TGR), Q962Y6 | purified TGR, DTNB reduction, TNB absorbance 405 nm | Potency, µM (highest dose often 114 µM), for the others: at the top dose activity change, negative = inhibition, usual class: inhibitors | hit rate 3% among 360,000 | AID 485364, 2010; further: on the % scale 0 is the no-effect control and ±100 the full control effect; nearly all actives have a fitted effect of over 60% in size
#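 Kinetic colorimetric format: TGR-catalysed, NADPH-driven DTNB reduction monitored via TNB absorbance. Enzyme dispensed at 20 nM; compound exposure 15 min at room temperature before reaction start.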
# An asterisk follows results filed as active; ? = inconclusive; . = no result given; ! = not active in a repeat; [ ] = another dose, or the depositor's remark. Unless noted, the call rests on the fitted dose curve; in most records, active means well fitted curve in the direction sought with a large enough effect; inconclusive means small, poorly fitted or top-dose-only effect, or another doubt; inactive means no such curve, though single readings can be large; an effect the other way counts as inactive or inconclusive. Potency means the concentration at half of the fitted maximal effect.
SMILES,TbPYK inhibitor,AmpC detergent,RE007 growth inh,SARS PLpro yeast,AmpC inh no detg,Sm TGR inh
COCCN=c1scc(-c2ccco2)n1/N=C/c1ccc(O)c(O)c1O,?,-5.4%,-25.2%,?,?,12.6µM*
O=c1cc(-c2ccccc2)n2c(SCc3cccc([N+](=O)[O-])c3)nnc2[nH]1,-2.6%,6.1%,.,.,.,18.9%
C[C@@H](C(=O)O)c1ccc(C2CCCCC2)c2ccccc12,2.4%,.,.,.,.,.
CCc1ccc(NCc2cc3cc4c(cc3n(CC(=O)Nc3ccccc3C)c2=O)OCCO4)cc1,-3.9%,14.8%,.,.,.,-31.5%
COC(=O)c1ccccc1NC(=O)c1ccc2c(c1)OCCO2,1.2%,-11.3%,-24.8%,-6.6%,-27.7%,16.9%
CCc1cc(C(c2ccc(OC)c(OC)c2)N2CCOCC2)c(NC(=O)c2ccccc2)s1 (stereo not given),-3.0%,-4.0%,-0.5%,21.8%,53.0%,2.51µM*
O=C(CSc1c2c(nc3ccccc13)CCCC2)NCc1ccco1,7.0%,-2.9%,-8.4%,-3.6%,-11.4%,?
COc1ccc(NC(=O)c2c(NCc3cccs3)sc3c2CCC(C)C3)c(OC)c1 (stereo not given),?,17.4%,.,.,.,-7.8%
CC(=O)c1cccc(CN2CCN(Cc3ccc(C)cc3)C(CCO)C2)c1 (stereo not given),-3.2%,-3.7%,12.1%,-0.7%,25.1%,-19.4%
CCOc1ccccc1N1C(=O)CC(Sc2n[nH]c(-c3ccccc3)n2)C1=O (stereo not given),?,-3.8%,?,-5.4%,-27.3%,0.562µM*
O=C(/C=C\c1ccccc1)NC1CC(=O)N(c2ccccc2)C1 (stereo not given),6.5%,3.1%,.,.,.,4.5%
CCOC(=O)c1c(NC(=O)Cc2ccccc2)sc2c1CC(C)(C)NC2(C)C,1.8%,?,10.7%,3.0%,99.0%,0.7%
Fc1cccc(NC(=S)Nc2cccnc2)c1,-1.2%,2.4%,30.5%,-1.0%,-10.3%[2.29 µM],17.8µM*
Cc1ccc(NC(=O)C(=O)c2cc(C)n(-c3ccc(F)cc3)c2C)cc1C,0.5%,22.6%,.,.,.,-7.7%
O=C(Cc1ccccc1)Nc1cccc(N2C(=O)C=CC2=O)c1,?,?,-17.7%,-79.0%,-29.9%,0.447µM*
COc1ccc(CNC(=O)C(c2cccs2)N(Cc2ccco2)C(=O)Cc2cccs2)cc1 (stereo not given),-2.9%,-5.9%,6.1%,-2.5%,-19.8%,28.2µM*
Cc1ccccc1/C=N/N1C(=O)CSC1=S,-4.4%,-2.4%,-15.1%,1.3%,-29.4%,10µM*
O=S(=O)(Nc1ccc(Cl)cc1NS(=O)(=O)c1ccccc1)c1ccccc1,4.7%,.,-1.1%,.,.,.
COC(=O)CN1C(=O)C(C)(C)c2cc(S(=O)(=O)NCc3ccc(Cl)cc3)ccc21,-4.3%,6.3%,.,.,.,-1.1%
Cc1ccc(S(=O)(=O)c2cn(CC(=O)Nc3ccc4c(c3)OCO4)c3ccccc3c2=O)cc1,4.2%,2.4%,.,.,.,1.0%
CC(=O)c1ccc(NC(=O)CSc2ccc(-c3ccco3)nn2)cc1,-11.3%,1.2%,1.4%,-0.7%,-17.7%,22.4µM*
Cc1ccc(NC(=O)N2CC3CCCN3c3ccccc32)cc1Cl (stereo not given),-11.0%,-3.2%,.,.,.,-7.8%
COc1ccc(NC(=O)c2ccc([N+](=O)[O-])o2)cc1,-7.6%,0.5%,?,8.0%,-5.3%,?
Clc1ccc2c(c1)[C@H]1OCC[C@H]1[C@@H](c1ccco1)N2,-15.9%,-6.0%,-11.1%,-9.3%,-15.6%,39.8µM*
NC(=O)c1c(NC(=O)C2CC=CCC2C(=O)O)sc2c1CCCCC2 (stereo not given),?,-2.6%,-14.0%,-3.2%,-41.8%,50.1µM*
SMILES,TbPYK inhibitor,AmpC detergent,RE007 growth inh,SARS PLpro yeast,AmpC inh no detg,Sm TGR inh
Cc1csc(C(=O)O)c1-n1cccc1,-14.5%,4.2%,21.6%,-4.6%,0.282µM*,5.1%
O=C(CCNC(=O)c1ccccc1)N=Nc1c(O)[nH]c2ccccc12,.,2.0%,.,1.9%,-10.5%,-11.6%
Cc1ccc(/C=C2\C(=O)NC(=S)N(c3ccc(F)cc3)C2=O)o1,?,-1.7%,-10.5%,-0.4%,-36.4%,1.58µM*
O=C(c1coc(=O)c(Br)c1)N1CCCc2ccccc21,-7.8%,?,-9.9%,2.2%,-8.3%,22.4µM*
O=C(COC(=O)/C=C/c1ccco1)NCc1ccc(Cl)cc1Cl,-0.7%,.,7.0%,-8.3%,-37.5%,.
O=C1NC(=O)N(c2ccccc2)C(=O)/C1=C\c1ccc2c3c(cccc13)CC2,.,-2.9%,.,-12.6%,-28.3%,25.1µM*
Brc1ccc(CSc2nnc(-c3ccccn3)n2Cc2ccco2)cc1,-5.1%,-13.8%,12.7%,-21.7%,0.6%,39.8µM*
O=C(/C=C/c1cccc(F)c1)Nc1ccc(S(=O)(=O)Nc2ncccn2)cc1,-0.3%,-2.9%,-0.3%,-0.5%,11.2µM*,6.6%
COc1cc(SC)ccc1C(=O)NNC(=O)c1cc(C)oc1C,?,3.4%,12.6µM*,3.6%,-12.4%,-1.2%
CCN(CC(=O)Nc1ccc(OC)c(OC)c1)CC(=O)Nc1ccccc1C(F)(F)F,-15.9%,-5.1%,-19.2%,1.0%,71.9%,?
O=C(Nc1ccc(F)cc1Cl)n1ncc2cc(Cl)ccc21,0.2%,3.1%,.,.,.,-4.2%
COc1ccc(N=CC2=C(O)CC(C)(C)CC2=O)cc1,1.6%,-2.3%,48.4%,12.6µM*,-20.6%,1.4%[11.4 µM]
CC(=O)Nc1ccc(NC(=O)c2cc(CN3CCCC3)on2)cc1,-1.9%,21.7%,.,.,.,-6.0%
CCOc1ccc(C(C)=O)cc1CN1C(=O)c2ccccc2S1(=O)=O,8.3%,0.5%,0.9%,-0.1%,-1.3%,35.5µM*
CCOC(=O)c1c(NC(=O)c2nc(S(C)(=O)=O)ncc2Cl)sc(C(C)=O)c1C,0.0%,1.6%,.,.,.,2.24µM*
CCC(CC)c1nn2c(=O)cc(COc3ccc(NC(=O)c4cccc(Cl)c4)cc3)nc2s1,-11.7%,-0.8%,.,.,.,-7.8%
